Screening results (PubChem BioAssay)
Most compounds without a hit are left out; they make up all but 3.2% or so of the library.
GDH-TPI counter-1 = GDH-TPI coupling enzyme inhibitors, primary screen, artefact control for M. tuberculosis FBA inhibitor project, biochemical, absorbance, full deck | GDH-TPI coupled enzyme counterscreen, NADH absorbance | hit rate 1.2% among 360,000 | AID 588335, 2011 | inhibition, % at 4.8 µM; in the data active = inhibition above about 30%
PrPC TRFRET = inhibitors of human cell surface prion protein PrPC, primary screen, cell-based, TR-FRET; Major prion protein (Homo sapiens), P04156; TR-FRET read-out; inhibition, % at 13.8 µM; hit rate 0.43% among 370,000; in the data active = inhibition above about 24%
Yp Topo-I inh = Yersinia pestis topoisomerase I inhibitors, primary screen, biochemical, cleavage product accumulation, plate reader, single point | DNA topoisomerase I (Yersinia pestis CO92) | hit rate 0.064% among 360,000 | Y. pestis Topo-I cleavage product accumulation | activity, % at 10 µM; in the data active = activity above about 50%, passing the limit was not always enough
TcdB inh = TcdB glycohydrolase inhibitors, primary screen, biochemical, single point, plate reader | Toxin B (Clostridioides difficile), P18177 | TcdB glycohydrolase enzymatic assay | inhibition, % at 9.99 µM | hit rate 0.24% among 350,000; in the data active = inhibition above about 10%
FBA Mtb inh = Mtb FBA enzyme inhibitors, primary screen, biochemical, fluorescence, strain H37Rv. purified M. tuberculosis FBA, fluorescence read-out. AID 588726, 2011. hit rate 2.3% among 360,000. Fructose-bisphosphate aldolase (Mycobacterium tuberculosis (strain ATCC 25618 / H37Rv)), …. inhibition, % at 1 µM
Mtb FBA confirm = M. tuberculosis aldolase blockers, biochemical, fluorescence, strain H37Rv, confirmation. shares compounds with FBA Mtb inh. purified M. tuberculosis FBA, fluorescence read-out. inhibition, % at 1 µM. hit rate 78% among 5,600. AID 651616, 2012
GDH-TPI counter-2 = GDH-TPI coupling enzyme inhibitors, artefact control for M. tuberculosis FBA inhibitor project, biochemical, fluorescence, high throughput; shares compounds with FBA Mtb inh; hit rate 81% among 5,600; GDH-TPI coupled enzyme counterscreen; inhibition, % at 1 µM; AID 652141, 2013; in the data active = inhibition above about 10%
GDH-TPI dose = GDH-TPI coupling enzyme inhibitors, dose response, artefact control for M. tuberculosis FBA inhibitor project, biochemical, fluorescence, IC50 | hit rate 79% among 170 | GDH-TPI coupled enzyme assay, artifact counterscreen | IC50, µM | shares compounds with FBA Mtb inh | AID 652145, 2013; call rule not given here
Hits are given with their value; - = inactive; . = not tested or not shown; + = active, no number. Rule as the data show it, unless noted: active = inhibition above about 27%; inactive = the rest.

SMILES | GDH-TPI counter-1 | PrPC TRFRET | Yp Topo-I inh | TcdB inh | FBA Mtb inh | Mtb FBA confirm | GDH-TPI counter-2 | others
C[C@H]1CN([C@@H](C)CO)C(=O)c2cc(NC(=O)C3CC3)ccc2O[C@H]1CN(C)Cc1ccncc1 | . | . | . | - | . | . | .
COc1ccc(C2CC(c3ccccc3)=NN2c2ccc(Cl)c(C(=O)O)c2)cc1 (stereo unspecified) | - | - | - | - | 85.9 | + | +
c1ccc2c(NCC3CCCO3)nc(N3CCOCC3)nc2c1 (stereo unspecified) | - | - | - | - | 64 | 176 | 132
Cc1ccccc1-n1c(SCC(=O)N2CCCC2)nnc1-c1ccccn1 | - | - | - | . | - | . | .
O=S(=O)(N[C@H]1CC[C@@H](CCn2cc(-c3ccc(F)cc3)nn2)O[C@H]1CO)c1ccccc1F | . | . | . | - | . | . | .
COC(=O)COc1ccc2cc(-c3ccc(OC)cc3)c(=O)oc2c1 | - | - | - | - | 44.0 | 188.1 | 170.8
COc1cc(/C=N/NC(=O)C(=O)/C=C2\NC3(CCCC3)Cc3ccccc32)ccc1O | - | - | - | - | - | . | .
Cc1cc(OCC(=O)NCc2cccnc2)c2c3c(c(=O)oc2c1)CCCC3 | - | - | - | - | 105.5 | 54.9 | 36.9
COC(=O)C(C)Oc1cc(C)cc2oc(=O)c3c(c12)CCCC3 (stereo unspecified) | - | - | - | . | 57.0 | 59.1 | 51.0
COc1cccc(NC(=O)C[C@@H]2CC[C@H]3[C@H](COc4ccc(NC(=O)c5ccccc5F)cc4C(=O)N3C)O2)c1 | . | . | . | - | . | . | .
C[C@H](CO)N1C[C@H](C)[C@H](CN(C)Cc2ccccc2C(=O)O)Oc2cc(-c3ccc(C(=O)N(C)C)cc3)ccc2S1(=O)=O | . | . | . | - | . | . | .
Cc1nn2c(=O)c(NC(=O)c3ccc(Cl)cc3)cnc2s1 | - | - | - | - | 65 | 44 | 28
COc1cccc(CNC(=O)COC(=O)/C=C/c2ccc(SC)cc2)c1 | - | - | - | - | 37 | + | +
O=C(C[C@@H]1C=C[C@H](NC(=O)C2CCOCC2)[C@H](CO)O1)NCC1CC1 | . | . | . | - | . | . | .
C[C@@H]1CCCCO[C@@H](CN(C)Cc2ccc(C(=O)O)cc2)[C@H](C)CN([C@H](C)CO)C(=O)c2cc(NS(=O)(=O)c3ccc(F)cc3)ccc2O1 | . | . | . | - | . | . | .
CCN1CCN(S(=O)(=O)c2ccc3c4c(cccc24)C(=O)N3CC)CC1 | - | - | - | - | 29 | 158 | 149
COc1cc2c(cc1OC)C(C1C(=O)CC(C)CC1=O)N(C(=O)CCl)CC2 (stereo unspecified) | - | - | - | - | 31 | - | - | GDH-TPI dose=-
c1cc(-c2cnc3cccnn23)c2cccnc2c1 | - | - | - | - | 38 | 127 | 115
O=C(C[C@@H]1CC[C@@H]2[C@H](COC[C@@H](O)CN2Cc2cc(F)ccc2F)O1)NCc1ccccc1 | . | . | . | - | . | . | .
O=c1oc(CCO)cc2ccc(-c3ccc4[nH]ccc4c3)cc12 | - | - | - | - | - | . | .
COc1ccc(/C=N\NC(=O)c2ccccc2)cc1COc1ccccc1 | - | - | - | - | - | . | .
C[C@H]1CN([C@@H](C)CO)S(=O)(=O)c2ccc(C3=CCCC3)cc2O[C@H]1CN(C)C | . | . | . | - | . | . | .
Cc1ccccc1NC(=O)Cn1c(C)nc2ccc(N)cc2c1=O | - | - | - | - | 61 | - | - | GDH-TPI dose=2.8
CC(=O)N1CCc2c(sc(NC(=O)C3CCCN3S(=O)(=O)c3cccs3)c2C#N)C1 (stereo unspecified) | - | - | - | - | 33 | 48 | 35
C[C@H]1CN([C@@H](C)CO)S(=O)(=O)c2ccc(-c3ccncc3)cc2O[C@H]1CN(C)Cc1cccnc1 | . | . | . | - | . | . | .
SMILES | GDH-TPI counter-1 | PrPC TRFRET | Yp Topo-I inh | TcdB inh | FBA Mtb inh | Mtb FBA confirm | GDH-TPI counter-2 | others
COc1cc2c(cc1O)C=[N+](Cc1cccc(OC(F)(F)F)c1)CC2 | . | . | . | - | . | . | .
COc1cc2c(cc1OC)CN1CCc3cc(OC)c(OC)cc3C1C2 (stereo unspecified) | - | - | - | - | - | . | .
COc1ccccc1CC(=O)Nc1ccc(-c2nnc(-c3ccco3)o2)cc1 | - | - | - | . | 83 | 51 | 42
COCCNC(=O)CCc1c(C)nc2nc(-c3cc(OC)cc(OC)c3)nn2c1C | - | - | - | - | - | . | .
COc1ccc(NC2=CC(=O)CC(C)(C)C2)cc1 | - | - | - | - | - | . | .
Cc1nn2cc(-c3ccccc3)nc2[nH]c1=O | - | - | - | . | 37.2 | 78.9 | 81.2
C=C(C)CN(CC)C(=O)CN1C(=O)NC2(CCCc3ccccc32)C1=O (stereo unspecified) | - | - | - | - | 63 | 101 | 85
COc1ccccc1CCC(=O)Nc1ccc2c(c1)c(=O)n(C)n2Cc1cccc(C(F)(F)F)c1 | - | - | - | - | 93.6 | + | 196.6
CC(C)Cn1cc(C(=O)N2CCOCC2)c2c3ccccc3n(C)c2c1=O | - | - | - | . | 41 | 42 | 26
COC(=O)c1ccc2c(c1)C(C)(C)C(/C=C/c1ccc(OC)c(OC)c1OC)=[N+]2C | - | - | - | . | 47.5 | 77.6 | 57.2
CCCSc1nnc(NC(=O)CSc2sc3c(O)cc(=O)[nH]c3c2C#N)s1 | - | - | - | - | 93 | - | - | GDH-TPI dose=-
Cc1nn(CCc2nn[nH]n2)c2nc(-c3ccc(Br)cc3)cc(C(F)(F)F)c12 | - | - | - | - | - | . | .
C[C@@H]1CN([C@H](C)CO)C(=O)c2cccc(NC(=O)Nc3ccc(C(F)(F)F)cc3)c2O[C@@H]1CN(C)S(=O)(=O)c1cccs1 | . | . | . | - | . | . | .
CSc1ccc(/C=C/C(=O)OCC(=O)NCC2CCCO2)cc1 (stereo unspecified) | - | - | - | - | 45 | 53 | 49
O=C1Nc2ccc(S(=O)(=O)NCCC3=CCCCC3)c3cccc1c23 | - | - | - | . | - | . | .
O=C(N/N=C/c1ccc(N2CCOCC2)cc1)C1COc2ccccc2O1 (stereo unspecified) | - | - | - | - | 38 | 44 | 41
CCCCn1c(=NC(=O)c2cccnc2)c(C(=O)OCC)cc2c(=O)n3ccccc3nc21 | - | - | - | . | 56 | 134 | 91
COc1ccc(-c2nnc(NC(=O)C(C)C)s2)c(OC)c1 | - | - | - | - | 36.2 | 101.5 | 101.9
Cc1cccc2cc(C#N)c(NCCNC(=O)c3ccccc3)nc12 | - | - | - | - | 40 | + | +
CCN(CC)C(=O)[C@H]1C[C@H](CC(=O)NCCCOC)C(=O)N2CCc3c([nH]c4cc(-c5ccco5)ccc34)[C@]12C | - | - | - | - | 42.9 | 59.1 | 31.3
